According to PubChem BioAssay AID624098 (National Center for Advancing Translational Sciences (NCATS), 2012):
Inconclusive results are not listed. Calls of active or inactive are those of the source.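 Rule for the calls: active = immobility above 50% at 10 µM after 1 hour; inconclusive = immobility from 15% to 50% at 1 hour; inactive = immobility below 15%.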

Test: Assay for General Anesthetic Phenotype in Xenopus Tadpoles
Details: startle-response immobility, 1 h, at 10 µM, stronger effect = higher value
Excerpt: Anesthetic development has remained a largely empirical process. There are growing concerns about the cognitive effects of known general anesthetics and acceleration of the onset of neurodegenerative disease. The compounds' toxicity and multiple specific binding targets in the mammalian brain [4] has made them less attractive as drug leads. This assay was designed for the in vivo follow-up testing of compounds in tadpoles. References: [1] S.L. Bianchi, T. Tran, C. Liu, S. Lin, Y. Li, J.M. Keller, R.G. Eckenhoff, and M.F. Eckenhoff, Brain and behavior changes in 12-month-old Tg2576 and nontransgenic mice exposed to anesthetics. Neurobiol Aging 29 (2008) 1002-10. Z. Xie, Y. Dong, U. Maeda, R.D. Moir, W. Xia, D.J. Culley, G. Crosby, and R.E. Tanzi, The inhalation anesthetic isoflurane induces a vicious cycle of apoptosis and amyloid beta-protein accumulation. J Neurosci 27 (2007) 1247-54. P. Honegger, and J.M. Matthieu, Selective toxicity of the general anesthetic propofol for GABAergic neurons in rat brain cell cultures. J Neurosci Res 45 (1996) 631-6. M.F. Eckenhoff, K. Chan, and R.G. Eckenhoff, Multiple specific binding targets for inhaled anesthetics in the mammalian brain. J Pharmacol Exp Ther 300 (2002) 172-9. C.A. Butts, J. Xi, G. Brannigan, A.A. Saad, S.P. Venkatachalan, R.A. Pearce, M.L. Klein, R.G. Eckenhoff, and I.J. Dmochowski, Identification of a fluorescent general anesthetic, 1-aminoanthracene. Proc Natl Acad Sci U S A 106 (2009) 6501-6. W.A. Lea, J. Xi, A. Jadhav, L. Lu, C.P. Austin, A. Simeonov, and R.G. Eckenhoff, A high-throughput approach for identification of novel general anesthetics. PLoS One 4 (2009) e7150.
Pre-limb bud Xenopus tadpoles were obtained in large batches from Nasco, Inc. Batches of 10 tadpoles were placed in 20 mm Petri dishes with approximately 20 ml of pond water ("pond water" is approximately a 20-fold dilution of Ringers saline solution). Compounds were added to the pond water from DMSO stock to obtain 100, 10 and 1 microM concentrations. Tadpoles were then incubated with these solutions for 1 hour, and then scored for "anesthesia". Anesthesia in this case is lack of movement in response to a sharp tap on the Petri dish lid, i.e., a lack of startle response. This correlates well to the loss of righting reflex in rodents and the loss of consciousness in humans. The pond water is then changed, and the return of a startle response is monitored for 24 hours. Immobility at 24 hours is considered death.

SMILES | immobility
CC(C)Oc1ccc(-c2ccc(=O)n(CC(=O)NCCc3ccccc3)n2)cc1 | 95% (active)
O=C(Cn1nc(-c2ccc3c(c2)OCO3)ccc1=O)NCCc1ccccc1 | 0% (inactive)
C[S+](=O)([O-])c1ccc(-c2ccc(=O)n(CC(=O)NCCc3ccccc3)n2)cc1 | 5% (inactive)

Same assay, conditions: startle-response immobility, 1 h, measured here: 24 h immobility, toxicity/death, at 10 µM

SMILES | immobility [%]
CC(C)Oc1ccc(-c2ccc(=O)n(CC(=O)NCCc3ccccc3)n2)cc1 | 5
O=C(Cn1nc(-c2ccc3c(c2)OCO3)ccc1=O)NCCc1ccccc1 | 0
C[S+](=O)([O-])c1ccc(-c2ccc(=O)n(CC(=O)NCCc3ccccc3)n2)cc1 | 5
